# PubChem BioAssay (Tox21)
# Calls of active or inactive are those of the source. A call without a number means that no potency is given here. Calls follow the shape of the full dose curve.
# Target: Thyrotropin-releasing hormone receptor (Homo sapiens) (UniProt P34981)
# Experiment: qHTS assay to identify small molecule agonists of the thyrotropin-releasing hormone receptor (TRHR) signaling pathway (AID 1346891);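 also: HEK293 cells expressing TRHR with calcium dye readout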
# Settings: TRHR-HEK293 calcium fluorescence, agonist mode; series mostly up to 57.6 µM
# Text: National Center for Advancing Translational Sciences [NCATS] NIH Chemical Genomics Center [NCGC] U.S. Environmental Protection Agency [EPA] National Institutes of Environmental Health Sciences [NIEHS] National Toxicology Program [NTP] Assay overview: Thyrotropin-releasing hormone (TRH) receptor (TRHR) is a G-protein-coupled receptor which binds the tripeptide thyrotropin releasing hormone. TRHR is found in the brain and, when bound by TRH, acts (through phospholipase C) to increase intracellular inositol trisphosphate. It plays a crucial role in the anterior pituitary where it controls the synthesis and secretion of thyroid stimulating hormone and prolactin. The TRHR-Hek293 assay is a cell-based assay, and it has the potential to screen G protein-coupled receptors. A compound/drug can either activate (agonist) or suppress (antagonist) GPCRs that can be monitored by levels of intracellular calcium. Using this assay, the Tox21 10K compound library was screened to identify potential TRHR agonists.
# Assay Protocol Summary: The TRHR-Hek293 cells were dispensed at 1500cells/4uL/well in 1536-well black-clear bottom plates using a Multidrop dispenser. After the assay plates were incubated at a 37 C/5% CO2 incubator for 18 hours, 4 uL of Dye-Loading Solution was added to each well. The plates were incubated at 37 C for 2 hours. For agonist mode, 23 nL of compounds dissolved in DMSO, positive controls or DMSO only was transferred to the assay plate by a pin tool. The fluorescence intensity in the plates was measured using FDSS 7000EX kinetic plate reader for 3 min at 1 sec intervals. Each test compound was measured at 15 concentrations and in triplicates.
# Chain of Thyrotropin-releasing hormone receptor (Homo sapiens) (P34981 whole entry, looked up): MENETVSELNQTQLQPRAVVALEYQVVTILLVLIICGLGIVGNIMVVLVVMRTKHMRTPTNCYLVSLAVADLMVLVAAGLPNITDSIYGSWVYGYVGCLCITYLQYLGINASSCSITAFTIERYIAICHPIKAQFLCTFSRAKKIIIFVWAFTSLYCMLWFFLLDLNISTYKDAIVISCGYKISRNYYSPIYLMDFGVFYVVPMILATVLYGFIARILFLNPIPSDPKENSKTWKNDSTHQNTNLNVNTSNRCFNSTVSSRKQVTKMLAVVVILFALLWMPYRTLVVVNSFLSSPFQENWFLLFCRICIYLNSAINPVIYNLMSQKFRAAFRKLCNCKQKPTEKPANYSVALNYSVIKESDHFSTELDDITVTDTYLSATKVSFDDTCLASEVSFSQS
row,Compound,Potency
1,CC[C@]1(O)C[C@H]2CN(CCc3c([nH]c4ccccc34)[C@@](C(=O)OC)(c3cc4c(cc3OC)N(C=O)[C@H]3[C@@](O)(C(=O)OC)[C@H](OC(C)=O)[C@]5(CC)C=CCN6CC[C@]43[C@@H]65)C2)C1,inactive
2,CN(C)CCC=C1c2ccccc2C=Cc2ccccc21,inactive
3,CC(=O)NC1(c2cccc(F)c2)CCN(CC[C@@]2(c3ccc(Cl)c(Cl)c3)CN(c3ccccc3)C(=O)CO2)CC1,inactive
4,O=C1c2ccccc2C(=O)N1CCc1noc(-c2ccc(CN3CCCCCC3)s2)n1,inactive
5,CN(C(=O)CN(CCO)CC(=O)N(C)C(C)(C)Cc1ccccc1)C(C)(C)Cc1ccccc1,inactive
6,CCOC(=O)C1=C(C)NC(C)=C(C(=O)OC)C1c1cccc(Cl)c1Cl (stereo not given),inactive
7,NNC(=O)CP(=O)(c1ccccc1)c1ccccc1,inactive
8,COC(=O)C1=C(C)NC(C)=C(C(=O)O[C@@H]2CCCN(Cc3ccccc3)C2)[C@@H]1c1cccc([N+](=O)[O-])c1,inactive
9,O[C@@H]1CO[C@H]2[C@@H]1OC[C@@H]2O,inactive
10,CCOC(=O)/C=C/C(=O)OCC,inactive
11,Cc1ccc2c(Br)cc(Br)c(O)c2n1,inactive
12,O=C(O)CCCCCCCCCCCBr,inactive
13,C=C/C(C)=C/C/C=C(\C)CCC=C(C)C,inactive
14,O=C1NC(=O)c2cc([N+](=O)[O-])ccc21,inactive
15,Oc1cccc(Nc2ccccc2)c1,inactive
16,O=C(O)c1ccc(OCCCOc2ccc(C(=O)O)cc2)cc1,inactive
17,CCC=CC#N,inactive
18,CCn1cc(C(=O)O)c(=O)c2cc(F)c(N3CCNCC3)cc21,inactive
19,COc1cc(C(=O)NCCCCCC(=O)O)cc(OC)c1OC,inactive
20,CN1C[C@H](C(=O)N[C@]2(C)O[C@@]3(O)[C@@H]4CCCN4C(=O)[C@H](Cc4ccccc4)N3C2=O)C[C@@H]2c3cccc4[nH]cc(c34)C[C@H]21,inactive

row,Compound,Potency
1,CC1=C(Br)C(=O)C(Br)=C/C1=C(/c1ccccc1S(=O)(=O)O)c1cc(Br)c(O)c(Br)c1C,inactive
2,CCC(OCCCOC)OC(C)=O (stereo not given),inactive
3,COC(=O)CCS,inactive
4,CC(=O)[C@H]1[C@H](C#N)C[C@H]2[C@@H]3CC=C4C[C@@H](O)CC[C@]4(C)[C@H]3CC[C@@]21C,inactive
5,CC(C)COCC(CN(Cc1ccccc1)c1ccccc1)N1CCCC1 (stereo not given),inactive
6,COc1ncnc(NS(=O)(=O)c2ccc(N)cc2)c1OC,inactive
7,C=C1CCC2CC1C2(C)C (stereo not given),inactive
8,C=COCC(C)C,inactive
9,CCCC(=O)C(=O)O,inactive
10,CC(=O)N/N=C/c1ccc([N+](=O)[O-])o1,inactive
11,CN1CCCN=C1COC(=O)C(O)(c1ccccc1)C1CCCCC1 (stereo not given),inactive
12,Cc1c(C)c2c(c(C)c1OC(=O)CCC(=O)OCCO)CC[C@@](C)(CCC[C@H](C)CCC[C@H](C)CCCC(C)C)O2,inactive
13,O=c1cc(-c2ccccc2)oc2ccc3ccccc3c12,inactive
14,COc1ccccc1Oc1c(NS(=O)(=O)c2ccc(C(C)(C)C)cc2)nc(-c2ncccn2)nc1OCCO,inactive
15,Cc1ccco1,inactive
16,C=Cc1ccc(S(=O)(=O)O)cc1,inactive
17,O=C(CCCN1CC=C(n2c(=O)[nH]c3ccccc32)CC1)c1ccc(F)cc1,inactive
18,NCCNCCO,inactive
19,CCOC(=O)c1ccc(OCCN2C[C@H](O)[C@@H](O)[C@H](O)[C@H]2CO)cc1,inactive
20,OCCN1CCN(CCCN2c3ccccc3Sc3ccc(Cl)cc32)CC1,inactive
